For one test, the system named is XIP peptide (Xip251-270). The experiment in a line: compounds binding XIP fragment 251-270 – biochemical, small-molecule microarray, fluorescence 635/667 nm, 0.5 µg/mL protein, primary screen (AID 1183). The note with it: fluorescence 635 nm, higher = more signal.
On to `CCCCc1nc2c(c3c1C[C@H](C)OC3)CN(CCOc1ccccc1)CC2`, for which the composite z-score came out at 0.566. Consider `COC(=O)C=CCCc1coc(C=CCNC(=O)OC)n1`, for which the composite z-score is 0.868. For the molecule `CCOC(=O)[C@H](Cc1ccccc1)NC(=O)CCC1CC(OC(=O)NCc2cccc3ccccc23)CC2(CCCC(COC(=O)NCC(c3ccccc3)c3ccccc3)O2)O1` (stereo partly drawn), the composite z-score is 0.366.

Regarding `O=C1[C@H]2[C@H]3[C@H](O)[C@H](O)CC(=NOCc4ccccc4)[C@H]3CC[C@H]2C(=O)N1Cc1ccc2c(c1)OCO2`, the composite z-score is -0.267. Take `CCCCC#C[C@@H]1C=C[C@H](Oc2ccc(C(=O)OC)cc2)[C@@H](COC(=O)OCC)O1`: the composite z-score was 0.522.

Turning to `CON=CC[C@@H]1C=C[C@H](OC(C)=O)[C@@H](COC(C)=O)O1`, the composite z-score amounted to 0.763.

System in a further test: not listed separately
The experiment in a line: blood-stage malaria parasite viability loss – strain 3D7, DAPI fluorescence, 100 nL, primary screen (AID 1184).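 Further: parasites grown inside human red blood cells in medium with human serum.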 The note with it: P. falciparum 3D7 growth, 3 d, higher = more signal.
Take `Cc1cc2c(c(=O)o1)[C@@H](O)[C@H]1O[C@H]1C2=O`: the z-score was -0.807. As to `CC(C)CON=C1[C@H]2CCn3c(=O)n(Cc4cc5c(cc4Cl)OCO5)c(=O)n3[C@H]2[C@H](O)[C@@H]2O[C@H]12`, the z-score was -1.17.

On to `CC(C)=NO[C@H](C)c1cn([C@H](CO)Cc2ccccc2)nn1`, for which the z-score was found to be 0.28. On the same count and under the same terms, the same measure for `Cc1ccc(S(=O)(=O)n2c3ccccc3c3nnc(C(=O)c4ccccc4)nc32)cc1`: 0.892; for `Cc1ccc(S(=O)(=O)NC(CCc2ccccc2)CC(=O)C(C)(C)C)cc1` (stereo not drawn): -0.268. The same measure, in the same setting: under `COC(=O)CC=C[C@@H](C)[C@@H](C=NO[C@@H](C)c1cc(-c2c(C)cc(C)cc2C)no1)NS(=O)(=O)c1ccc(C)cc1` stands -0.842; under `CON=C1[C@H]2CCn3c(=O)n(-c4ccccc4)c(=O)n3[C@H]2[C@H](O)[C@@H]2O[C@H]12`, -0.573.

Source of the values: PubChem BioAssay.
